Gli-Sufu block = blocks Gli-Sufu signaling in a luciferase reporter | Sufu-KO-LIGHT fibroblasts, Gli luciferase reporter luminescence | inhibition, % at 5 µM | 0.74% of 340,000 active | AID 588413;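 active = inhibition above about 55%, limit read from the data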;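 also: 0% = DMSO-treated cells and 100% = wells with medium but no cells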
SRC1 inh = human NCOA1 inhibition. HEK293 GAL4-SRC1 luciferase reporter, luminescence. 0.12% of 360,000 active. inhibition, % at 3.6 µM. AID 588354;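 active = inhibition above the campaign mean plus 3 SD, with each screening campaign given its own cutoff, cut at about 60% in these data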;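 also: 0% = DMSO treated cells and 100% = gossypol at 36 µM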
NCOA3 inh = human NCOA3 inhibition | Q9Y6Q9 | HEK293 GAL4-SRC3 luciferase reporter, luminescence | inhibition, % at 3.6 µM | 0.17% of 360,000 active | AID 588352;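 active = inhibition above a per-campaign cutoff, the mean of all compounds plus 3 SD, cut at about 60% in these data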;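 also: 0% = DMSO-treated cells and 100% = gossypol-treated cells at 36 µM; higher means less SRC3-driven luciferase light from the GAL4 reporter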
NR2F2 inh = inhibitors of human COUP-TFII (NR2F2). P24468. 0.7% of 370,000 active. inhibition, % at 8.6 µM. HEK293T NGFI-A luciferase reporter, luminescence;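 active = inhibition above a per-plate cutoff, mean inhibition of test wells between control levels plus 3 SD, cut at about 38% in these data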;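 also: cells cotransfected with COUP-TFII expression vector driving the NGFI-A reporter; 0% = median of COUP-TF2 test wells and 100% = reporter-only cells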
Target sequence (P24468 whole entry, looked up): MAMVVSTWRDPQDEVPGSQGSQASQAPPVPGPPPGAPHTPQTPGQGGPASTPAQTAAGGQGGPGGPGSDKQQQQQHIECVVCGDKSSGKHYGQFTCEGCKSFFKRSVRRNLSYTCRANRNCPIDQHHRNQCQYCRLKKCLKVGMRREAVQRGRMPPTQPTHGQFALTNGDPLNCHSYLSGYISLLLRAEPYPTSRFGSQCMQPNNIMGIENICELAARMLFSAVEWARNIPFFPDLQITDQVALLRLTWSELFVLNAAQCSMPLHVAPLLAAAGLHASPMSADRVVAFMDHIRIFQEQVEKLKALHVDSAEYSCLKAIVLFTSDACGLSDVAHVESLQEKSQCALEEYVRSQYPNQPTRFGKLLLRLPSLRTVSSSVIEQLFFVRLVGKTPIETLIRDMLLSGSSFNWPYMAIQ
LRH-1 inv ag = suppresses constitutive activity of human LRH-1; HEK293T StAR-luciferase reporter, LRH-1 transfected, 24 h; 0.13% of 360,000 active; inhibition, % at 3.6 µM; O00482;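 active = inhibition above the mean inhibition of all tested compounds plus 3 SD, cut at about 73% in these data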;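 also: 0% = DMSO wells and 100% = reporter-only cells lacking LRH-1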
NCOA2 inhibitor = inhibits human steroid receptor coactivator 2; HEK293 GAL4-SRC2 luciferase reporter, luminescence; AID 651957; inhibition, % at 9 µM; 0.17% of 370,000 active;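 active = inhibition above the mean inhibition of all tested compounds plus 3 SD, set per campaign, cut at about 52% in these data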;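 also: 0% = DMSO treated cells and 100% = cells given Gossypol at 36 µM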
VP16 Luc counter = inhibits VP16 reporter, flagging COUP-TFII antagonist hits; shares compounds with NR2F2 inh; HEK293 Gal4-VP16 luciferase reporter, luminescence; inhibition, % at 8.5 µM; 25% of 2,500 active; in the data active = inhibition above about 13%
COUP-TFII conf = COUP-TFII (NR2F2) inhibition, confirmation assay | 45% of 2,500 active | shares compounds with NR2F2 inh | inhibition, % at 8.5 µM | HEK293 NGFI-A luciferase reporter, luminescence;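 active = mean inhibition over three repeats above a set limit taken from the earlier primary screen, cut at about 38% in these data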;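 also: 100% = cells given the luciferase reporter alone without the COUP-TF2 vector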
Starred values were filed as active, the others as inactive; / = not tested or not shown. Most compounds without a hit are left out; they make up all but 1.3% or so of the library.

SMILES	Gli-Sufu block	SRC1 inh	NCOA3 inh	NR2F2 inh	LRH-1 inv ag	NCOA2 inhibitor	VP16 Luc counter	COUP-TFII conf
Fc1ccc(C2=CC(c3ccc(Br)o3)n3ncnc3N2)cc1 (stereo not drawn)	13	-8	1	/	5	/	/	/
Cc1csc2ncnc(N3CCN(C(=O)Nc4ccc(OC(F)(F)F)cc4)CC3)c12	16	-7	32	39*	-2	41	6	28
COc1ccc(-n2c(-c3ccc(Cl)cc3)c[n+]3c2CCCCC3)cc1	/	2	12	29	10	24	/	/
CCCCNC(=O)OCCCN1CCC2(CCC(c3ccccc3)CC2)C1=O (stereo not drawn)	/	/	/	9	/	4	/	/
C=CCN1[C@@H](C)[C@@H](c2ccccc2)Oc2c(Cl)cccc2S1(=O)=O	/	/	/	8	/	2	/	/
COc1ccc(CC(=O)OCC(=O)NC2CCCC(C)C2C)cc1OC (stereo not drawn)	-2	8	-5	50*	-15	18	-3	7
COc1ccc(CCNc2ncnc3sc(C)cc23)cc1OC	69*	19	26	79*	46	36	-1	68*
C[C@@H]1CN([C@H](C)CO)C(=O)CCCn2nncc2CO[C@H]1CN(C)C(=O)Nc1ccc2c(c1)OCCO2	/	/	/	-5	/	-44	/	/
CCN(c1cccc(C(F)(F)F)c1)S(=O)(=O)c1ccc2c(c1)CCN2C(C)=O	12	7	6	47*	-1	21	0	3
COc1ccc(-c2ccc(C(=O)NCc3ccncc3)c3occc23)c(C)c1	/	-2	0	69*	58	30	-18	56*
COCCn1c(C)cc(C(=O)CSc2nnnn2C2CCCC2)c1C	16	43	34	59*	24	39	35*	68*
O=C(CCCN1C(=O)/C(=C/c2ccccc2Cl)SC1=S)NCCCN1CCOCC1	10	18	15	63*	18	79*	10	15
N#Cc1ccccc1COc1ccc(/C=C/C(=O)O)cc1	22	5	14	68*	27	69*	63*	51*
Cc1ccc(S(=O)(=O)N2CCCC2C(=O)N2CCN(c3ccccc3)CC2)cc1 (stereo not drawn)	/	/	/	10	/	5	/	/
O=C1c2cccc(OCc3ccc(F)cc3)c2CCN1Cc1ccc(F)cc1	35	31	32	58*	16	19	1	44*
CS(=O)(=O)N1CCc2cc(-c3csc(NC(=O)Cc4cccs4)n3)ccc21	8	11	30	66*	43	-8	-4	35
O=C(NCC(c1ccccc1)c1ccccc1)[C@H](Cc1ccccc1)NC1(C(=O)NC2CCCCC2)CCC1	/	/	/	9	/	/	/	/
CSc1c(N(C)C)c(=O)c1=S	/	/	/	13	/	-20	/	/
N#CCCN(Cc1cccnc1)CN1C(=O)c2ccccc2C1=O	/	9	11	9	8	30	/	/
COCc1cc(N2CCNC[C@H]2C)ccc1N1CCN(Cc2ccccc2)[C@H](C)C1	/	/	/	-19	/	4	/	/
O=[N+]([O-])c1cccc(I)c1	/	/	/	0	/	-1	/	/
CC(C)(C)c1ccc(Oc2ccc(NC(=O)c3ccco3)cn2)cc1	16	-2	32	43*	-7	41	29*	59*
Cc1cc(C(=O)NC2CCCc3c2cnn3-c2cccc(C)c2C)n(C)n1 (stereo not drawn)	81*	12	20	67*	44	14	8	68*
CC(=O)c1ccc(OCCCC(=O)Nc2cc(S(=O)(=O)N(C)C)ccc2C)cc1	-6	7	9	8	13	6	/	/
CCOC(=O)[C@]12CCCC=C1N(CCCOC)C(=O)[C@@H]2CC(=O)N1CCSCC1	/	/	/	-4	/	4	/	/
SMILES	Gli-Sufu block	SRC1 inh	NCOA3 inh	NR2F2 inh	LRH-1 inv ag	NCOA2 inhibitor	VP16 Luc counter	COUP-TFII conf
CC(=O)N(/N=C1\Sc2ccccc2C1=O)c1ccc(C)cc1C	33	54	64*	64*	63	26	24*	76*
CCCNC(=O)c1cc(C2CCCN(C(=O)c3ccc4ccccc4c3)C2)on1 (stereo not drawn)	/	-19	-15	9	-8	-2	/	/
CCOC(=O)c1ccc(NC(=O)C2CCCN(S(=O)(=O)c3ccc(F)cc3)C2)cc1 (stereo not drawn)	0	14	23	64*	17	24	-2	17
CCCC(=O)NC(c1ccc(OC)c(OC)c1)c1cc(Cl)c2cccnc2c1O (stereo not drawn)	34	-1	23	-15	-13	-1	/	/
O=C(CN1CCOCC1)Nc1nc(-c2ccc3c(c2)CCN3S(=O)(=O)c2ccccc2)cs1	12	9	25	42*	-3	16	0	15
COCCN1Cc2cc(C(=O)OC)c3c(c2C1=O)c1cc(OC)ccc1n3S(=O)(=O)c1ccc(F)cc1	/	/	/	-13	/	2	/	/
CCOC(=O)c1c(C)[nH]c(C(=O)OCC(=O)Nc2cc(Cl)ccc2OC)c1C	5	-7	-8	21	19	5	/	/
CCOC(=O)CSc1nc2ccc(NC(=O)CSc3nnnn3Cc3ccccc3)cc2s1	-20	12	2	16	9	2	/	/
COc1ccc(CCN(C)C(=O)c2cccc(S(=O)(=O)N3CCN(c4ccc(F)cc4)CC3)c2)cc1OC	32	13	18	59*	29	2	12	45*
O=S(=O)(c1ccc(-c2csc(Nc3ccc(F)cc3)n2)cc1)N1CCCC1	26	11	-3	46*	48	24	-11	24
O=C(Nc1ccc(F)c(F)c1)c1ccc(F)c(S(=O)(=O)N2CCC3(CC2)OCCO3)c1	23	13	16	39*	5	2	-4	18
O=C(CCCN1C(=O)/C(=C\c2cccc(Br)c2)SC1=S)Nc1ccc(C(=O)O)cc1	/	-12	6	-6	-13	-7	/	/
CC(=O)c1c(C)[nH]c(C(=O)COc2cc(C)ccc2C(C)C)c1C	-5	24	23	69*	46	44	8	66*
CN(Cc1cccc(Cl)c1Cl)C(=O)c1cccc(S(=O)(=O)N2CCN(Cc3ccccc3)CC2)c1	47	-3	1	42*	31	11	-3	26
CCCCOc1ccc(C(=O)NC2CCCCN(Cc3cccc(Cl)c3)C2=O)cc1 (stereo not drawn)	/	/	/	38*	/	11	-1	23
CCCC1CCC2(CCCN2CCOC(=S)Nc2ccccc2OC)CC1 (stereo not drawn)	/	/	/	51*	/	/	2	8
CCCCNC(=O)C[C@H]1C[C@@]2(C(=O)OC)C(=C[C@H](C(C)C)O[C@@H]2C2CC2)N(CCC2=CCCCC2)C1=O	/	/	/	-6	/	2	/	/
COc1cccc(CN(C)C(=O)CNC(=O)c2ccc(-c3ccccc3)cc2)c1OC	7	6	3	58*	26	24	3	47*
